Measurements as given in PubChem BioAssay.
Unmarked numbers belong to inactive results. The source made the active and inactive calls.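 The calls were made as follows: active = thallium flux through the channel raised or lowered by more than 3 SD from vehicle-only wells, actives on both sides; inactive = the rest.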

Each compound was assayed on R275C (assay: BK channel mutant inhibitors and activators – cell-based, U2OS BacMam, thallium flux, beta subunits, selectivity assay, profiling panel (AID 1259406;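 also: initial slope of Thallos dye fluorescence rise after thallium is added; log ratio against the mean of 0.3% DMSO vehicle wells on the same plate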)). Details: U2OS BacMam BK variants, at 30 µM.

| SMILES | log fold change Tl+ flux |
| --- | --- |
| O=[N+]([O-])c1ccc(N2CCSCC2)cc1O | -0.00302 |
| O=S(=O)(Nc1cc(Cl)c(-n2cccc2)cc1Oc1ccc(Cl)cc1)c1ccc(Cl)cc1 | 0.0112 |
| COc1cccc(C(=O)Nc2cc(F)c(Br)cc2F)c1 | -0.0759 |
| CCCn1c(=O)c(Br)cn(-c2ccccc2C)c1=O | 0.0371 |
| Cc1cc(C(=O)N2CCN(c3ncccc3C#N)CC2)no1 | 0.011 |
| FC(F)(F)c1ccc(-c2csc(C3(c4ccc(Cl)cc4Cl)CC3)n2)cc1 | -0.00802 |
| CCOC(=O)c1c[nH]n2c(=O)c3c(nc12)CCC3 | -0.0014 |
| CN(C)C=Nc1cc(Cl)c(-n2cccc2)cc1Oc1ccc(Cl)cc1 | -0.0532 |
| Cc1cc2c(NC(=O)c3ccccc3C(=O)O)cccc2nn1 | 0.0158 |
| O=c1n(-c2ccccc2)c(=O)n2n1C1CCC2C1 | 0.0483 |
| NC(Cc1ccc(OCc2ncc(C(F)(F)F)cc2Cl)cc1)=NOC(=O)c1ccccc1 | 0.0533 |
| Cc1cc2c(cc1C)CSC(c1ccco1)SC2 | -0.00435 |
| Cn1c(C(=O)O)ccc1S(=O)(=O)N(Cc1ccccc1)Cc1ccccc1 | 0.00591 |
| CCOC(=O)Cn1c(-c2c(Cl)cccc2Cl)noc1=O | 0.0179 |
| COC(=O)C(C#N)=C1NC(C)=NC(SC)=C1C#N | -0.014 |
| CS(=O)(=O)NNc1c(Cl)cc(Cl)cc1Cl | 0.0374 |
| Cc1cnc(N)c(C)n1 | -0.0212 |
| CC12CCC(c3c1nn(-c1ccccc1)c3C(F)(F)F)C2(C)C (stereo not given) | 0.00439 |
| N#CC(NCc1ccccc1Cl)=C(C#N)NCc1c(F)cccc1Cl | -0.2 (active) |
| O=S(=O)(NCc1ccc2c(c1)CCO2)c1cccs1 | -0.0104 |

| SMILES | log fold change Tl+ flux |
| --- | --- |
| Cc1ccc(S(=O)(=O)NC(=O)NCc2csc3ccc(Cl)cc23)cc1 | 0.0453 |
| CCSc1ccc(-c2noc(C(C)(C)C)n2)cn1 | 0.0189 |
| O=C(Nc1c(S(=O)(=O)c2ccccc2)csc1Br)c1ccccc1Cl | -0.0217 |
| O=C(O)CCSc1ccc2ccccc2c1 | 0.0461 |
| Cc1ccc(S(=O)(=O)Oc2c(Cc3ccccc3)c(=O)n(C)c3ccccc23)cc1 | -0.0579 |
| O=C1CCC(=O)N1c1ccc(S(=O)(=O)NCCCN2CCN(Cc3ccccc3)CC2)cc1 | -0.0386 |
| CN1c2ccsc2C(=O)C(=NNc2cccc(C(F)(F)F)c2)S1(=O)=O | -0.00855 |
| Cc1cc(NS(=O)(=O)c2ccc(NC(=O)c3nccnc3C(=O)O)cc2)no1 | -0.0122 |
| Clc1ccc(-c2cnc(-c3ccc(Cl)cc3)o2)cc1 | 0.0428 |
| Cn1c(SCCS(=O)(=O)c2ccc(OC(F)(F)F)cc2)nnc1C(F)(F)F | 0.0189 |
| N#CC1=C(Nc2ccccc2Cl)SC(c2ccncc2)NC1=O (stereo not given) | 0.0616 |
| COC(=O)c1c(S(=O)(=O)N2CCOCC2)c(C)n(C)c1C | -0.00135 |
| Cc1ccc(-c2nc(N=CNOC(=O)c3ccc([N+](=O)[O-])cc3)sc2C)cc1Cl | 0.00635 |
| CCCCCCCCCCCCSC(=S)Nc1ccc(Br)c(C)c1 | 0.0399 |
| O=[N+]([O-])c1cnc(Sc2nccc(-c3cccnc3)n2)s1 | 0.0275 |
| COc1ccc(Oc2ccc([N+](=O)[O-])cc2C2=NC(=CN(C)C)C(=O)O2)cc1 | -0.0108 |
| Cc1c(Br)sc2sc(-c3ccnc(SCc4ccccc4)n3)c(C)c12 | -0.000555 |
| NC1(C(=O)O)CCSCC1 | -0.0154 |
| COc1ccc2c(OC(C)=O)coc2c1 | 0.00531 |
| CC1(C)CC(=O)C=C(NCCCCCCCCNC2=CC(=O)CC(C)(C)C2)C1 | -0.0564 |

These compounds were tested on R275C/beta1 in the same assay as above. Details: U2OS BacMam BK variants, at 30 µM.

| SMILES | log fold change Tl+ flux |
| --- | --- |
| O=[N+]([O-])c1ccc(N2CCSCC2)cc1O | -0.0429 |
| O=S(=O)(Nc1cc(Cl)c(-n2cccc2)cc1Oc1ccc(Cl)cc1)c1ccc(Cl)cc1 | -0.0614 |
| COc1cccc(C(=O)Nc2cc(F)c(Br)cc2F)c1 | -0.106 |
| CCCn1c(=O)c(Br)cn(-c2ccccc2C)c1=O | 0.0334 |
| Cc1cc(C(=O)N2CCN(c3ncccc3C#N)CC2)no1 | 0.022 |
| FC(F)(F)c1ccc(-c2csc(C3(c4ccc(Cl)cc4Cl)CC3)n2)cc1 | 0.0119 |
| CCOC(=O)c1c[nH]n2c(=O)c3c(nc12)CCC3 | 0.00358 |
| CN(C)C=Nc1cc(Cl)c(-n2cccc2)cc1Oc1ccc(Cl)cc1 | -0.0556 |
| Cc1cc2c(NC(=O)c3ccccc3C(=O)O)cccc2nn1 | -0.0051 |
| O=c1n(-c2ccccc2)c(=O)n2n1C1CCC2C1 | 0.0201 |
| NC(Cc1ccc(OCc2ncc(C(F)(F)F)cc2Cl)cc1)=NOC(=O)c1ccccc1 | 0.0113 |
| Cc1cc2c(cc1C)CSC(c1ccco1)SC2 | 0.035 |
| Cn1c(C(=O)O)ccc1S(=O)(=O)N(Cc1ccccc1)Cc1ccccc1 | 0.0906 |
| CCOC(=O)Cn1c(-c2c(Cl)cccc2Cl)noc1=O | -0.00444 |
| COC(=O)C(C#N)=C1NC(C)=NC(SC)=C1C#N | -0.0163 |
| CS(=O)(=O)NNc1c(Cl)cc(Cl)cc1Cl | -0.0143 |
| Cc1cnc(N)c(C)n1 | -0.0766 |
| CC12CCC(c3c1nn(-c1ccccc1)c3C(F)(F)F)C2(C)C (stereo not given) | -0.0295 |
| N#CC(NCc1ccccc1Cl)=C(C#N)NCc1c(F)cccc1Cl | -0.262 (active) |
| O=S(=O)(NCc1ccc2c(c1)CCO2)c1cccs1 | -0.072 |

| SMILES | log fold change Tl+ flux |
| --- | --- |
| Cc1ccc(S(=O)(=O)NC(=O)NCc2csc3ccc(Cl)cc23)cc1 | 0.48 (active) |
| CCSc1ccc(-c2noc(C(C)(C)C)n2)cn1 | 0.0241 |
| O=C(Nc1c(S(=O)(=O)c2ccccc2)csc1Br)c1ccccc1Cl | 0.0155 |
| O=C(O)CCSc1ccc2ccccc2c1 | 0.0425 |
| Cc1ccc(S(=O)(=O)Oc2c(Cc3ccccc3)c(=O)n(C)c3ccccc23)cc1 | -0.0357 |
| O=C1CCC(=O)N1c1ccc(S(=O)(=O)NCCCN2CCN(Cc3ccccc3)CC2)cc1 | 0.0158 |
| CN1c2ccsc2C(=O)C(=NNc2cccc(C(F)(F)F)c2)S1(=O)=O | 0.0113 |
| Cc1cc(NS(=O)(=O)c2ccc(NC(=O)c3nccnc3C(=O)O)cc2)no1 | 0.022 |
| Clc1ccc(-c2cnc(-c3ccc(Cl)cc3)o2)cc1 | 0.00118 |
| Cn1c(SCCS(=O)(=O)c2ccc(OC(F)(F)F)cc2)nnc1C(F)(F)F | -0.0256 |
| N#CC1=C(Nc2ccccc2Cl)SC(c2ccncc2)NC1=O (stereo not given) | 0.0544 |
| COC(=O)c1c(S(=O)(=O)N2CCOCC2)c(C)n(C)c1C | 0.0384 |
| Cc1ccc(-c2nc(N=CNOC(=O)c3ccc([N+](=O)[O-])cc3)sc2C)cc1Cl | 0.0986 |
| CCCCCCCCCCCCSC(=S)Nc1ccc(Br)c(C)c1 | 0.0206 |
| O=[N+]([O-])c1cnc(Sc2nccc(-c3cccnc3)n2)s1 | 0.026 |
| COc1ccc(Oc2ccc([N+](=O)[O-])cc2C2=NC(=CN(C)C)C(=O)O2)cc1 | -0.015 |
| Cc1c(Br)sc2sc(-c3ccnc(SCc4ccccc4)n3)c(C)c12 | -0.0282 |
| NC1(C(=O)O)CCSCC1 | -0.0495 |
| COc1ccc2c(OC(C)=O)coc2c1 | -0.00826 |
| CC1(C)CC(=O)C=C(NCCCCCCCCNC2=CC(=O)CC(C)(C)C2)C1 | -0.0828 |
